# From PubChem BioAssay AID1974 (The Scripps Research Institute Molecular Screening Center, 2009)
# Screen size: about 300,000 compounds; about 3,200 (1.1%) were called active. The sample holds actives, similar compounds and a random draw of the others, so the mix is not that of the screen. A number with no mark means an inactive call.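 How the source made its calls: active means inhibition above the campaign mean inhibition plus 3 SD (cut at about 35% in these data); inactive means the rest.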
# Target: Glutathione S-transferase omega-1 (Homo sapiens) (UniProt P78417)
# Assay: inhibitors of recombinant GSTO1, primary screen, counter-screen for RBBP9 inhibitor project, biochemical, fluorescence polarization (AID 1974);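 further: 0% = GSTO1-1 with DMSO and 100% = wells lacking GSTO1-1 enzyme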
# Conditions: recombinant GSTO1, activity-based probe fluorescence polarization; at 5.96 µM; active compounds read high
# Chain of Glutathione S-transferase omega-1 (Homo sapiens) (P78417 whole entry, looked up): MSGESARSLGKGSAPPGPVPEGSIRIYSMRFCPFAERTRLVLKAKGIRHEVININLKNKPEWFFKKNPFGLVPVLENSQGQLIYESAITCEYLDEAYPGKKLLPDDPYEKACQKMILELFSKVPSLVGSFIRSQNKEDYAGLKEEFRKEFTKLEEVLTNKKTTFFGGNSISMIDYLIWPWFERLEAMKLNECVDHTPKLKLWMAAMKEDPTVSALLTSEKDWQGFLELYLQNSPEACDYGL
row,Structure (SMILES),inhibition
1,CCN(C(=O)CSc1ncnc2c1cnn2-c1ccccc1)C1CCS(=O)(=O)C1 (configuration not stated),-42.3%
2,Cc1cc(NC(=O)C(C)N2C(=O)c3ccccc3S2(=O)=O)no1 (configuration not stated),12.5%
3,Cn1c(-c2ccc(F)cc2)cc2onc(-c3ccccc3Cl)c2c1=O,2.68%
4,COc1ccc(S(=O)(=O)N2CCOCC2)cc1NC(=O)COc1ccccc1,13.6%
5,CCc1nnc(NC(=O)CCC(=O)O)s1,3.28%
6,O=C(CSC(=S)N1CCOCC1)c1cc(Br)cc(Br)c1O,-51.7%
7,C[n+]1ccccc1C1CCCC/C1=N\Nc1ccc([N+](=O)[O-])cc1[N+](=O)[O-] (configuration not stated),45.5% (active)
8,Cc1ccc(SCc2cc(=O)[nH]c(N3CCCCC3)n2)cc1,-1.38%
9,COc1cccc(CC(=O)Nc2nc(-c3ccc(OC)c(OC)c3)cs2)c1,-14.6%
10,CC1C(=O)Nc2ccccc2N1C(=O)c1c(F)cccc1F (configuration not stated),4.45%
11,COc1ccc(-c2c(NC(=O)c3ccco3)oc3ccc(Cl)cc3c2=O)cc1,-7.76%
12,CC(Oc1cccc(Cl)c1)C(=O)Nc1ccc(S(=O)(=O)Nc2ncccn2)cc1 (configuration not stated),-7.06%
13,O=C(Nc1cc(-c2ccccc2)nn1-c1ccccc1F)c1ccc([N+](=O)[O-])cc1,-3.44%
14,CN1C(C(=O)NCc2ccco2)CC2Cn3c(nc4ccccc43)C21 (configuration not stated),6.49%
15,CCOC(=O)c1cc(NC(=O)c2cccnc2)ccn1,11.6%
16,Cc1cccn2c(=O)nc(SCC(=O)NCc3ccccc3Cl)nc12,0.44%
17,COc1ccccc1N(C)S(=O)(=O)c1ccc(Cl)c(C(=O)Nc2ccncc2)c1,1.75%
18,Cc1nc2c(c(C)nn2-c2ccccc2)c(C)c1C,15.1%
19,Cc1ccc(Cn2c(=N)c(S(=O)(=O)c3ccc(C)cc3)cc3c(=O)n4ccccc4nc32)cc1,1.35%
20,CCCn1c(C)cc(-c2csc(NC(=O)CCc3nc4ccccc4c(=O)[nH]3)n2)c1C,-4.01%
21,OCc1ccc(-c2ccccc2)c(-c2ccccc2)c1,0.95%
22,Nc1ccc2nc3c(=O)[nH]c(=S)[nH]c3nc2c1,53.3% (active)

row,Structure (SMILES),inhibition
1,O=C(NCCN1CCOCC1)c1cc(-c2cccs2)nc2ccccc12,-2.35%
2,O=c1cc(CCl)nc2scc(-c3ccccc3)n12,85.3% (active)
3,Nc1c(-c2ccccc2)nnn1Cc1ccccc1,16.3%
4,COc1ccc2cc(S(=O)(=O)Nc3ccccn3)ccc2c1,2.15%
5,O=C(NCCCc1ccccc1)C1CCC(=O)N(CCc2ccc(Cl)cc2)C1 (configuration not stated),-1.06%
6,CCCOc1ccc(/C=N/NC(=O)C2CC2)c(OCCC)c1,5.8%
7,CCOC(=O)c1c(NC(=O)c2ccc(S(=O)(=O)N(C)CC3CCCO3)cc2)sc2c1CC(C)(C)NC2(C)C (configuration not stated),55.4% (active)
8,CCOC(=O)/C=C/c1ccc(C(F)(F)F)cc1S(=O)(=O)NC(C)(C)C,-1.78%
9,CCN1C(=O)[C@@H]2[C@@H](c3ccc(-c4ccccc4)cc3)N3CCCC[C@@]3(C(=O)OC)[C@@H]2C1=O,-2.94%
10,COc1ccc(C(C(=O)NC2CCCCC2)N(C(=O)c2snc(C(N)=O)c2N)c2ccccc2OC)cc1 (configuration not stated),-5.23%
11,OCC[C@H]1C[C@H](O)[C@@H](O)[C@]2(Cc3ccccc3CO2)O1,2.49%
12,C/C(CCC(=O)OC[C@H]1O[C@H](C#Cc2ccccc2)C=C[C@@H]1Oc1ccc(C)cc1)=N\OC[C@@H](O)[C@H]1O[C@@H]2OC(C)(C)O[C@@H]2[C@H]1O,3.31%
13,CCN(CC(=O)Nc1c(F)cccc1F)C(=O)C1CCC1,0.37%
14,OCC[C@H]1C[C@@H](O)[C@H](O)[C@@]2(OCCc3ccccc32)O1,7.38%
15,O=[N+]([O-])c1ccc(C=Nc2ccc(Cl)cc2Cl)s1,38.5% (active)
16,COC(=O)c1ccc(CSc2nnc(NC(C)C)s2)cc1,-6.8%
17,COc1ccc(CNC(=O)C2(CC3CC(c4ccccc4)=NO3)CCN(C(=O)c3cccc(O)c3)CC2)cc1 (configuration not stated),-2.65%
18,CC(=O)c1ccc(-c2ccc(Cn3c(C)nc4cc(N)c(C)nc43)cc2)cc1,4.41%
19,C#CCOCCOCCOCCNc1nc(N2CCN(C(=O)CCCCCCCCCCNC(=O)Cn3cc(CCCCCN)nn3)CC2)nc(N2CCN(C(=O)CCCCCCCCCCNC(=O)[C@H](CO)n3cc(CCCSC)nn3)CC2)n1,4.11%
20,CC(C)Cn1c(N)c(C(=O)NCc2cccs2)c2nc3ccccc3nc21,38.5% (active)
21,CCCCC1=CC2=CC(=O)C(C)(OC(=O)CC)C(=O)C2=CN1CCCOC(C)C (configuration not stated),19.3%
22,O=C(O)c1[nH]c2ccccc2c1C(c1cccc(O)c1)c1c(C(=O)O)[nH]c2ccccc12,50.4% (active)

row,Structure (SMILES),inhibition
1,Cc1ccc(N(Cc2cc(=O)[nH]c3ccccc23)C(=O)CCl)cc1,80% (active)
2,CCCCn1c(N)c(N(CC(C)C)C(=O)c2cnc(C)cn2)c(=O)[nH]c1=O,-0.67%
3,Brc1ccc(CSc2ccc(-c3ccco3)nn2)cc1,-3.33%
4,CCc1noc(C)c1C(=O)N1CCCSC1=Nc1ccccc1OC,-0.08%
5,Clc1ccc(N/N=C/c2cccs2)nn1,6.83%
6,CN(CC1CCCO1)S(=O)(=O)c1ccc(C(=O)Nc2ccc(F)cc2)cc1 (configuration not stated),2.1%
7,COCCN1C=C2C(=O)C(C)(OC(=O)C3CCCC3)C(=O)C=C2C=C1c1ccsc1 (configuration not stated),45.6% (active)
8,CN(C)CCn1c2c(c(SCC(=O)Nc3ccccc3C(F)(F)F)nc1=O)CCCC2,-0.08%
9,CCc1cccc(NC(=O)CCC(=O)O)c1,1.54%
10,CC[N+](C)(CC)CCC[n+]1c(-c2ccccc2)c2cc(N)ccc2c2ccc(N)cc21,92.8% (active)
11,COc1cccc(N2CC(NC(=O)c3ccc4ccccc4c3)CC2=O)c1 (configuration not stated),-0.99%
12,COc1ccc(COC(=O)NC(C(=O)O)c2ccccc2)cc1 (configuration not stated),8.98%
13,Cn1c(SCC(=O)N/N=C/c2ccc(O)c(O)c2)nc2ccccc21,52% (active)
14,C/C(=N\NC(=O)CC(C)C)c1c(C(F)(F)F)[nH]n(-c2nc3ccccc3s2)c1=O,-27.6%
15,CC(C)CNC(=O)C(=O)Nc1ccc(N(C)C)cc1,4.12%
16,O=C(CSc1n[nH]c(-c2cccs2)n1)N1CCCCC1,0.4%
17,Cc1ccnc(NC(=O)CNC(=O)c2ccccc2)c1,-2.68%
18,CC(CCN1CCN=C1N(C)C)c1ccccc1 (configuration not stated),4.27%
19,COc1ccc(C(=O)Oc2ccc(-c3nnco3)cc2)cc1S(=O)(=O)N1CCOCC1,8.84%
20,CCC(Oc1ccccc1C)C(=O)Nc1ccc(S(=O)(=O)Nc2cc(C)on2)cc1 (configuration not stated),-0.82%
21,O=C(CCCn1c(SCC(=O)c2ccc(F)cc2)nc2ccccc2c1=O)NCc1ccco1,5.62%
22,CC1CCN(C(=O)COC(=O)c2cc(S(=O)(=O)N3CCOCC3)ccc2Cl)CC1,-3.67%

row,Structure (SMILES),inhibition
1,COC(=O)c1cccc(NC(=O)CN2CCC(NC(=O)c3cc(OC)c(OC)c(OC)c3)CC2)c1,48.5% (active)
2,COc1ccccc1C(=O)NCCC(=O)NN1C(=O)NC2(CCCCC2)C1=O,0.1%
3,Cc1ccc(/C=C2\SC(=S)N(CCC(=O)Nc3ccc(O)cc3)C2=O)cc1,-1.64%
4,Cc1[nH][nH]c(=O)c1C(c1ccc(-c2ccc(Cl)cc2)o1)c1c(C)[nH][nH]c1=O,65.6% (active)
5,CCN(CC(=O)Nc1c(F)cccc1F)C(=O)c1ccc(S(=O)(=O)N2CCCCC2)cc1,3.32%
6,CCn1c(SC(C)C(=O)Nc2ccc(N3CCOCC3)cc2)nnc1-c1ccco1 (configuration not stated),-7.32%
7,CCN(CC(=O)Nc1ccccc1C(F)(F)F)C(=O)CSCc1c(C)noc1C,-6.06%
8,COc1ccc(C(CNC(=O)c2ccc(NS(=O)(=O)c3ccc(F)c(C)c3)cc2)N(C)C)cc1 (configuration not stated),-9.5%
9,CCN(C(=O)CSc1nnc(-c2ccc(OC(F)F)cc2)n1N)C1CCS(=O)(=O)C1 (configuration not stated),-5.72%
10,COc1ccc(C(C(=O)NC2CCCCC2)N(C(=O)CCl)c2ccccc2Cl)cc1 (configuration not stated),38.1% (active)
11,CCCCN1C(N)=NC[C@@H]1Cc1ccccc1,-4.9%
12,CSc1ccccc1NC(=O)c1cnc2sc(C)cn2c1=O,-0.65%
13,CCOC(=O)COc1cc(O)c2c(=O)cc(-c3ccccc3)oc2c1,4.45%
14,Cc1c(C)n2c(SCC(=O)N3CCCC3)nnc2[nH]c1=O,4.38%
15,C/C(=N/Nc1ccc(Cl)cc1)c1cnnc(-c2ccccc2)n1,-2.69%
16,C[C@H]1CC[C@]2(O[C@@H](CCO)C[C@@H](O)[C@@H]2O)O1,1.91%
17,CN1CCN(c2ccc(NC(=O)c3ccccc3)cc2)CC1,2.04%
18,CCOc1c(Br)cc(/C=C2\C(=O)N(CCC#N)N=C2C)cc1OC,39.6% (active)
19,CC(C)CN(C(=O)COC(=O)c1ccc(Cl)c(N)c1)c1c(N)n(Cc2ccccc2)c(=O)[nH]c1=O,3.23%
20,CCN(CCCNC(=O)c1ccc2c(c1)NC(=O)CN2C)c1cccc(C)c1,52.9% (active)
21,O=C(NCCSc1ncc(-c2ccccc2)[nH]1)c1ccco1,5.65%
